“And” between values parts separate entries of the source, which are not always exact repeats. Identical values can stand only once. The panel holds about 83,000 compounds, 20% with a hit somewhere; the sample as a whole holds those more often.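 Single-dose data. Exposure time 48 hours. Values below 10 considered active.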 The source made the active and inactive calls.
Assays:
Assay in all cases: NCI-60 one-dose screen, 48 h (100 = growth as untreated, 0 = no growth, -100 = all killed)
Settings in all cases: 10 µM unless noted
SK-MEL-2 melanoma = tested on: SK-MEL-2 melanoma
EKVX NSCLC = tested on: EKVX NSCLC
SN12C renal = tested on: SN12C renal
TK-10 renal = tested on: TK-10 renal
ACHN renal = tested on: ACHN renal
CAKI-1 renal = tested on: CAKI-1 renal
A498 renal = tested on: A498 renal
HL-60(TB) leukemia = tested on: HL-60(TB) leukemia
CCRF-CEM leukemia = tested on: CCRF-CEM leukemia
UO-31 renal = tested on: UO-31 renal

SMILES	growth (SK-MEL-2 melanoma)	growth (EKVX NSCLC)	growth (SN12C renal)	growth (TK-10 renal)	growth (ACHN renal)	growth (CAKI-1 renal)	growth (A498 renal)	growth (HL-60(TB) leukemia)	growth (CCRF-CEM leukemia)	growth (UO-31 renal)
N#CCc1ccc(CC#N)cc1	99.4% (inactive)	97.7% (inactive)	86.7% (inactive)	100% (inactive)	103% (inactive)	97.1% (inactive)	78.8% (inactive)	92.9% (inactive)	100% (inactive)	–
CCCCCCCCCCCCCCCC[n+]1ccccc1	-83.3% (active) and -80.1% (active)	-47.9% (active) and -2.17% (active)	-37.9% (active) and -29.2% (active)	–	-23.8% (active) and 7.44% (active)	-16.1% (active) and -34.4% (active)	-18.7% (active) and -7.63% (active)	-55.7% (active)	-69% (active) and -43.7% (active)	-28% (active) and 11.7% (inactive)
Cc1cc(N(CCCl)CCCl)ccc1C=Nc1ccc(-c2csc(-c3ccccc3)n2)cc1	97.2% (inactive)	111% (inactive)	64.4% (inactive)	113% (inactive)	80.5% (inactive)	32.7% (inactive)	97.7% (inactive)	49.1% (inactive)	–	–
O=C1NC(=O)C(=Cc2ccccc2)C(=O)N1	106% (inactive) and 114% (inactive)	98.4% (inactive) and 101% (inactive)	89.7% (inactive) and 102% (inactive)	–	99.5% (inactive) and 112% (inactive)	84.2% (inactive) and 103% (inactive)	128% (inactive) and 94.2% (inactive)	68.3% (inactive) and 105% (inactive)	90.7% (inactive) and 107% (inactive)	93.5% (inactive)
CC[C@H](C)[C@H](NC(=O)[C@H]1CCCCN1C)C(=O)N(C)[C@H](C[C@@H](OC(C)=O)c1nc(C(=O)N[C@@H](Cc2ccccc2)C[C@H](C)C(=O)O)cs1)C(C)C	2.53% (active)	38.4% (inactive)	47.5% (inactive)	–	14.3% (inactive)	35.9% (inactive)	-2.03% (active)	-29.8% (active)	7.95% (active)	38.2% (inactive)
C[C@]12CC[C@H]3[C@@H](C[C@@H]4SC(Nc5ccccc5)=N[C@@]45C/C(=N/O)CC[C@]35C)[C@@H]1CCC2=O	69% (inactive)	86.6% (inactive)	84.7% (inactive)	–	60.4% (inactive)	59.3% (inactive)	96.3% (inactive)	70.1% (inactive)	8.6% (active)	91.5% (inactive)
Oc1cc(N2CC2)c(O)cc1N1CC1	-37.5% (active)	58.4% (inactive)	12.7% (inactive)	–	2.38% (active)	-1.5% (active)	-75.2% (active)	16.1% (inactive)	24.7% (inactive)	-36.6% (active)
OCCNC1CCCCC1	104% (inactive)	97.9% (inactive)	100% (inactive)	106% (inactive)	102% (inactive)	102% (inactive)	93.4% (inactive)	100% (inactive)	–	–
CCCC1CCCCC12C(=O)NC(=O)NC2=O (configuration not stated)	105% (inactive) and 99.8% (inactive)	85.6% (inactive)	101% (inactive) and 106% (inactive)	–	104% (inactive) and 106% (inactive)	94.8% (inactive) and 99.6% (inactive)	70.3% (inactive) and 102% (inactive)	121% (inactive) and 94.2% (inactive)	109% (inactive) and 101% (inactive)	84.3% (inactive) and 87.9% (inactive)
CC1(C)N(Nc2ccccc2)C(=O)C2CCCN21 (configuration not stated)	84% (inactive)	74.4% (inactive)	91.5% (inactive)	–	21% (inactive)	6.09% (active)	96.5% (inactive)	-31.4% (active)	18.5% (inactive)	32.2% (inactive)
c1ccc2c(c1)sc1ccccc12	113% (inactive)	93.6% (inactive)	98.4% (inactive)	–	–	84.4% (inactive)	–	–	103% (inactive)	79.2% (inactive)
CN1CCc2cc3c(cc2C1O)OCO3 (configuration not stated)	76.1% (inactive) and 108% (inactive)	107% (inactive) and 92.8% (inactive)	112% (inactive) and 99.6% (inactive)	–	–	87.5% (inactive) and 95.4% (inactive)	121% (inactive) and 98% (inactive)	99.7% (inactive)	86.8% (inactive) and 103% (inactive)	101% (inactive) and 82.7% (inactive)
CCCC[C@H]1C(=O)O[C@H](C)[C@H](NC(=O)c2cccc(NC=O)c2O)C(=O)O[C@@H](C)[C@@H]1OC(=O)CC(C)C	93.4% (inactive)	57.7% (inactive)	59.6% (inactive)	–	56.6% (inactive)	34.5% (inactive)	–	37% (inactive)	28.7% (inactive)	57.3% (inactive)
CCC(=O)C(CC(C)N1CCCCCC1)(c1ccccc1)c1ccccc1 (configuration not stated)	103% (inactive)	90.8% (inactive)	97.8% (inactive)	84% (inactive)	97.6% (inactive)	79% (inactive)	84.5% (inactive)	95.5% (inactive)	–	–
O=Cc1cn(Cc2ccccc2)c2ccccc12	27.1% (inactive)	120% (inactive)	98.1% (inactive)	25.1% (inactive)	91.3% (inactive)	21.9% (inactive)	-92.7% (active)	105% (inactive)	–	–
C[C@]12CCc3sc(Nc4ccc(O)cc4)nc3C1=CC[C@@H]1[C@@H]2CC[C@]2(C)C(=O)CC[C@@H]12	72.5% (inactive)	98% (inactive)	30.4% (inactive)	–	-17.3% (active)	47.1% (inactive)	101% (inactive)	8.98% (active)	8.33% (active)	-48.8% (active)
OCCN=Cc1c[nH]c2ccccc12	109% (inactive)	93.8% (inactive)	93.3% (inactive)	–	94.3% (inactive)	80.4% (inactive)	107% (inactive)	101% (inactive)	114% (inactive)	75.7% (inactive)
CC1(C)C2CCC1(CS(=O)(=O)O)C(=O)C2 (configuration not stated)	107% (inactive) and 106% (inactive)	101% (inactive) and 94.6% (inactive)	87.1% (inactive) and 111% (inactive)	–	95.9% (inactive) and 105% (inactive)	97.5% (inactive) and 84.5% (inactive)	84.3% (inactive) and 96.9% (inactive)	104% (inactive) and 80.1% (inactive)	96.1% (inactive) and 103% (inactive)	86% (inactive) and 110% (inactive)
CC1=CC(=Nc2ccc(N(CCCl)CCCl)cc2)C=C(C)C1=O	-8.46% (active)	70.6% (inactive)	20.4% (inactive)	–	–	-44.9% (active)	69.8% (inactive)	-7.43% (active)	-6.58% (active)	-13.7% (active)
CCC(=O)C(CC(C)[N+](C)(C)C)(c1ccccc1)c1ccccc1 (configuration not stated)	104% (inactive)	–	98.2% (inactive)	98.1% (inactive)	102% (inactive)	95.4% (inactive)	111% (inactive)	109% (inactive)	–	95.9% (inactive)
O=S1(=O)OCCO1	113% (inactive)	100% (inactive)	93.3% (inactive)	–	99.2% (inactive)	89.5% (inactive)	99% (inactive)	98.6% (inactive)	94.6% (inactive)	–
C[C@]12C[C@H](c3ccoc3)OC(=O)[C@H]1CC[C@@]1(C)[C@@H]2[C@H]2C=C[C@]1(O)C(=O)O2	94.9% (inactive)	95.4% (inactive)	97.6% (inactive)	88.6% (inactive)	108% (inactive)	81.9% (inactive)	105% (inactive)	73.5% (inactive)	96% (inactive)	–
NC(=O)Oc1cc(OC(N)=O)cc(N(CCCl)CCCl)c1	93.2% (inactive)	–	37.5% (inactive)	103% (inactive)	15.7% (inactive)	-24.7% (active)	77.6% (inactive)	15.1% (inactive)	13.4% (inactive)	34.5% (inactive)
C#COc1cccc(Nc2ncnc3cc(NC(=O)CF)ccc23)c1	21.6% [6.25 µM] (inactive)	67.8% [6.25 µM] (inactive)	54.7% [6.25 µM] (inactive)	60.7% [6.25 µM] (inactive)	48.3% [6.25 µM] (inactive)	45.5% [6.25 µM] (inactive)	75.3% [6.25 µM] (inactive)	54.5% [6.25 µM] (inactive)	-7.49% [6.25 µM] (active)	–
CC1=CC(=O)CCC12CCOC2=O (configuration not stated)	125% (inactive)	91.4% (inactive)	95.2% (inactive)	–	–	91.3% (inactive)	91.7% (inactive)	86.5% (inactive)	–	–
Cc1cc2c(cc1-c1ccnc(/C=C/C(=O)O)c1)C(C)(C)CCC2(C)C	93.9% (inactive)	86.1% (inactive)	88% (inactive)	115% (inactive)	81.6% (inactive)	91.8% (inactive)	73.7% (inactive)	59.2% (inactive)	95.7% (inactive)	–
CC(Oc1ccc(-c2ccccc2)cc1)C(=O)O (configuration not stated)	107% (inactive)	–	104% (inactive)	–	104% (inactive)	99.2% (inactive)	77.7% (inactive)	97.3% (inactive)	98.4% (inactive)	91.8% (inactive)

Source: PubChem BioAssay (NCI)
